Results on 3 molecules are retold here after the supplement of paper PMC8728848.

The entries come from a sample that favours the strongest signals as a whole.

What all share (experiment): glycan array binding signal (z-score within array); higher = stronger binding
Holding throughout (conditions): glycan notation: IUPAC condensed, linker removed

Test [1] deals with Neu5Ac(a2-3)Gal(b1-3)GlcNAc(b1-3)GalNAc. The gist of the method: (§1)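 Glycan array data came from 3228 arrays in the Consortium for Functional Glycomics database, and only arrays with an available protein sequence were kept. Glycan names were put into IUPAC-condensed notation, and columns mapping to the same glycan were averaged. The binding signal is a within-array Z-score, averaged across arrays of one protein sequence run at different concentrations or buffers and across linkers. A negative Z-score can be read as non-binding.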

Test [2] addresses Neu5Ac(a2-3)Gal(b1-4)GlcNAc(b1-3)Gal(b1-4)GlcNAc(b1-3)Gal(b1-4)GlcNAc. A digest of the protocol:
as §1

In test [3] the target is Neu5Ac(a2-3)Gal(b1-4)[Fuc(a1-3)]GlcNAc. The gist of the method:
as §1

Test [4] concerns the target Neu5Ac(a2-3)Gal6S(b1-4)GlcNAc. A digest of the protocol:
as §1

For test [5], the target named is Neu5Ac(a2-6)Gal(b1-4)GlcNAc(b1-2)Man(a1-6)[Gal(b1-4)GlcNAc(b1-2)Man(a1-3)]Man(b1-4)GlcNAc(b1-4)GlcNAc. The gist of the method:
as §1

The target of test [6] is Neu5Ac(a2-6)Gal(b1-4)GlcNAc(b1-3)Gal(b1-4)[Fuc(a1-3)]GlcNAc(b1-3)Gal(b1-4)[Fuc(a1-3)]GlcNAc. The gist of the method: as §1
The target in test [7] is Neu5Gc(a2-6)GalNAc. The gist of the method: as §1
For test [8], the target named is Fuc(a1-2)Gal(b1-3)GlcNAc(b1-3)Gal(b1-4)Glc. A digest of the protocol:
as §1

Test [9] has as its target Fuc(a1-2)Gal(b1-4)GlcNAc(b1-3)Gal(b1-4)GlcNAc(b1-3)Gal(b1-4)GlcNAc. The gist of the method: as §1
Test [10] addresses Fuc(a1-2)Gal(b1-4)GlcNAc6S. The gist of the method: as §1
Test [11] deals with Fuc(a1-2)Gal(b1-4)[Fuc(a1-3)]GlcNAc. A digest of the protocol:
as §1

Test [12] deals with Fuc(a1-2)Gal(b1-4)[Fuc(a1-3)]GlcNAc(b1-3)Gal(b1-4)[Fuc(a1-3)]GlcNAc(b1-3)Gal(b1-4)[Fuc(a1-3)]GlcNAc. The gist of the method:
as §1

The target of test [13] is Fuc(a1-2)Gal6S(b1-4)Glc6S. A digest of the protocol: as §1
Test [14] addresses Fuc(a1-2)[GalNAc(a1-3)]Gal(b1-4)Glc. A digest of the protocol: as §1
Test [15] addresses Fuc(a1-3)[Gal(b1-4)]GlcNAc6S. The gist of the method: as §1
Test [16] has as its target Fuc(a1-3)[Gal3S(b1-4)]GlcNAc6S. A digest of the protocol: as §1
Test [17] concerns the target Gal(a1-6)Glc. A digest of the protocol: as §1
Test [18] concerns the target Gal(b1-4)GlcNAc(b1-3)Gal(b1-4)GlcNAc(b1-3)Gal(b1-4)GlcNAc. A digest of the protocol: as §1
For test [19], the target named is Gal3S(b1-3)GalNAc. A digest of the protocol:
as §1

Test [20] has as its target Gal3S6S(b1-4)GlcNAc6S. A digest of the protocol:
as §1

For test [21], the target named is Gal4S6S(b1-4)GlcNAc. A digest of the protocol:
as §1

For test [22], the target named is GalNAc(a1-3)GalNAc. A digest of the protocol: as §1
The target of test [23] is GlcA(b1-3)GlcNAc. The gist of the method: as §1
Test [24] addresses Kdn(a2-3)Gal(b1-3)GlcNAc. A digest of the protocol:
as §1

Test [25] has as its target Man(a1-2)Man(a1-2)Man(a1-3)Man. The gist of the method: as §1
Test [26] deals with Neu5Ac(a2-3)Gal(b1-3)[Fuc(a1-4)]GlcNAc. A digest of the protocol: as §1
Test [27] has as its target Neu5Ac(a2-3)Gal(b1-4)Glc. The gist of the method:
as §1

Test [28] deals with Neu5Ac(a2-3)Gal(b1-4)GlcNAc(b1-2)Man(a1-3)[Neu5Ac(a2-6)Gal(b1-4)GlcNAc(b1-2)Man(a1-6)]Man(b1-4)GlcNAc(b1-4)GlcNAc. A digest of the protocol: as §1
Test [29] addresses Neu5Ac(a2-3)Gal(b1-4)GlcNAc(b1-3)Gal(b1-3)GlcNAc. The gist of the method: as §1
In test [30] the target is Neu5Ac(a2-3)Gal(b1-4)[Fuc(a1-3)]GlcNAc(b1-3)Gal(b1-4)[Fuc(a1-3)]GlcNAc(b1-3)Gal(b1-4)[Fuc(a1-3)]GlcNAc. A digest of the protocol:
as §1

Test [31] deals with Neu5Ac(a2-6)Gal(b1-4)GlcNAc6S. The gist of the method: as §1
The target in test [32] is Neu5Ac(b2-6)GalNAc. A digest of the protocol:
as §1

For test [33], the target named is Neu5Gc(a2-3)Gal(b1-3)[Fuc(a1-4)]GlcNAc. The gist of the method: as §1
Test [34] addresses Neu5Gc(a2-3)Gal(b1-4)Glc. The gist of the method:
as §1

The target in test [35] is Fuc(a1-2)Gal(b1-4)GlcNAc(b1-2)Man(a1-6)[Gal(b1-4)GlcNAc(b1-2)Man(a1-3)]Man(b1-4)GlcNAc(b1-4)GlcNAc. A digest of the protocol:
as §1

Test [36] concerns the target Fuc(a1-2)Gal6S(b1-4)GlcNAc. A digest of the protocol:
as §1

Test [37] deals with Fuc(a1-3)[Gal(b1-4)]GlcNAc. A digest of the protocol:
as §1

Test [38] addresses Gal(a1-3)Gal(b1-4)Glc. The gist of the method: as §1
The target in test [39] is Gal(b1-3)GalNAc. The gist of the method:
as §1

Test [40] addresses Gal(b1-3)GlcNAc(b1-3)Gal(b1-4)Glc. The gist of the method: as §1
The target in test [41] is Gal(b1-4)GlcNAc(b1-3)Gal(b1-4)Glc. The gist of the method:
as §1

The target in test [42] is GlcA(b1-3)Gal. The gist of the method: as §1
Test [43] concerns the target GlcNAc(b1-3)[GlcNAc(b1-6)]Gal(b1-4)GlcNAc. The gist of the method: as §1
The target of test [44] is GlcNAc(b1-4)GlcNAc(b1-4)GlcNAc(b1-4)GlcNAc(b1-4)GlcNAc(b1-4)GlcNAc. The gist of the method: as §1
The target of test [45] is Man(a1-3)[Man(a1-6)]Man. A digest of the protocol:
as §1

In test [46] the target is Man(b1-4)GlcNAc. The gist of the method:
as §1

Test [47] concerns the target Neu5Ac(a2-3)Gal(b1-4)[Fuc(a1-3)]GlcNAc(b1-6)[Gal(b1-3)]GalNAc. The gist of the method:
as §1

Test [48] concerns the target Neu5Ac(a2-6)Gal(b1-4)GlcNAc(b1-2)Man(a1-6)[GlcNAc(b1-2)Man(a1-3)]Man(b1-4)GlcNAc(b1-4)GlcNAc. A digest of the protocol:
as §1

B1: Gal 3 (Homo sapiens), P17931 (protein)
chain: MADNFSLHDALSGSGNPNPQGWPGAWGNQPAGAGGYPGASYPGAYPGQAPPGAYPGQAPPGAYHGAPGAYPGAPAPGVYPGPPSGPGAYPSSGQPSAPGAYPATGPYGAPAGPLIVPYNLPLPGGVVPRMLITILGTVKPNANILDFQRGNDVAFHFNPRFNENNRRVIVCNTKLDNNWGREERQSVFPFESGKPFKIQVLVEPDHFKVAVNDAHLLQYNHRVKKLNEISKLGISGDIDLTSASYTMI
Turning to B1, the “glycan array binding signal (z-score)” value is -0.375 in test [1]; 3.82 in test [2]; -0.39 in test [3]; -0.387 in test [4]; -0.391 in [5]; -0.386 in test [6]. In addition, in [7], the “glycan array binding signal (z-score)” value is -0.392.

B2: CLC (Homo sapiens), Q9UBD9 (protein)
chain: MDLRAGDSWGMLACLCTVLWHLPAVPALNRTGDPGPGPSIQKTYDLTRYLEHQLRSLAGTYLNYLGPPFNEPDFNPPRLGAETLPRATVDLEVWRSLNDKLRLTQNYEAYSHLLCYLRGLNRQAATAELRRSLAHFCTSLQGLLGSIAGVMAALGYPLPQPLPGTEPTWTPGPAHSDFLQKMDDFWLLKELQTWLWRSAKDFNRLKKKMQPPAAAVTLHLGAHGF
As to B2, the “glycan array binding signal (z-score)” value in test [8] was -0.218; in test [9], -0.886; in [10], -0.106; in test [11], -0.557; in test [12] it was 0.011; in test [13], 2.23. The “glycan array binding signal (z-score)” value in test [14] is 1.52; in [15], -0.923; in test [16] it was 2.72; in [17], -0.312; in test [18] it was -0.565; in [19] it was -0.144. In addition, the “glycan array binding signal (z-score)” value is 11.1 in test [20]; 2.49 in [21]; 0.257 in test [22]; 0.215 in test [23]; -0.192 in test [24]; 0.263 in [25]. Further, the “glycan array binding signal (z-score)” value in test [26] was -0.63; in [27], 0.101; in [28] it was 0.098; in [29], 0.852; in test [30], -0.485; in test [31] it was -0.346. Besides, the “glycan array binding signal (z-score)” value was -0.297 in test [32], -0.279 in [33] and 2.45 in [34].

B3: TbCVNHOa (Tuber borchii), Q5MK11 (protein)
chain: MSYADSSRNAVLTNGGRTLRAECRNADGNWVTSELDLDTCIGNPNGFLGWGMQNFSHSSEDIKLEEGGRKLTCRPKTVDGGFRERQGIDLNRIQNVNGRLVFQ
B3: the “glycan array binding signal (z-score)” value in [8] was 1.94; in [35], -0.642; in test [9] it was -0.116; in test [10], 0.067; in [36] it was 0.327; in [37] it was -0.024. Moreover, the “glycan array binding signal (z-score)” value in [38] is 1.45; in [39], -0.24; in [40], 2.76; in test [41], 1.38; in test [42] it was -0.018; in test [43], 0.219. For the same molecule, the “glycan array binding signal (z-score)” value in [44] is -0.762; in test [25], 5.14; in test [45] it was -0.273; in [46], -0.533; in [47], 0.487; in test [48], -0.034.
